Source: PubChem BioAssay (National Center for Advancing Translational Sciences (NCATS))
TRPV1 PAM – enhances activation of the human vanilloid receptor TRPV1 | hit rate 0.02% among 320,000 | TRPV1-expressing cells, Fluo-8 calcium influx, capsaicin EC20 potentiation | Q8NER1 | potentiation, % at 8.33 µM; in the data active = potentiation above about 80%; inconclusive = between about 30% and that limit; also: 0% is about no effect
Target sequence (Q8NER1 whole entry, looked up): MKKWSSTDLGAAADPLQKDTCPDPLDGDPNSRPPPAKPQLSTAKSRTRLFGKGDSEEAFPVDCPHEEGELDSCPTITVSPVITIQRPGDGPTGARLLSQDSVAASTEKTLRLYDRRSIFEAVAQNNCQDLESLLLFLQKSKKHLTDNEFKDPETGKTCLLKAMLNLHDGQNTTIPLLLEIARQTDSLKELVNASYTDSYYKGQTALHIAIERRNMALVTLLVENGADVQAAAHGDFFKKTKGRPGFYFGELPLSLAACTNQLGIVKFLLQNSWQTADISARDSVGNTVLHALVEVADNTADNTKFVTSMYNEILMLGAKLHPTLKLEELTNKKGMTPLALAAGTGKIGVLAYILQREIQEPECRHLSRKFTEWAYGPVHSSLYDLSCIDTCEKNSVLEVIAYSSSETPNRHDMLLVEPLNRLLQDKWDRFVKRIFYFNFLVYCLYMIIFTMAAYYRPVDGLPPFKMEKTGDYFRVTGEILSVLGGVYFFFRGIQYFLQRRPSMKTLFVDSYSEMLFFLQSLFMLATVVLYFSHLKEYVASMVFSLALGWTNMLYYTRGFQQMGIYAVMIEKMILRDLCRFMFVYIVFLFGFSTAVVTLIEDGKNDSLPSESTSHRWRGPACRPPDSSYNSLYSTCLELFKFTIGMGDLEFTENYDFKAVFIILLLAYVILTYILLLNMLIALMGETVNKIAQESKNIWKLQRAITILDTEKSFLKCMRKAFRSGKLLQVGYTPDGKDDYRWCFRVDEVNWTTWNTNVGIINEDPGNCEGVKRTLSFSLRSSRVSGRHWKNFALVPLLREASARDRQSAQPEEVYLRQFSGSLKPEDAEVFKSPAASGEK
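TRPV1-expressing cells were cultured overnight at 35.5C and loaded with Fluo-8 calcium dye for 40 to 90 min at room temperature. After a 10 s baseline, compound was added and calcium influx was read kinetically for 3 min (ex 480/em 520 nm).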
TRPV1 agonist – human TRPV1 agonism; hit rate 0.19% among 320,000; Q8NER1; activation, % at 8.33 µM; AID 540275; TRPV1-expressing cells, Fluo-8 calcium influx, agonist mode; in the data active = activation above about 80%; inconclusive = between about 30% and that limit; also: 0% is about no effect
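TRPV1-expressing cells were cultured overnight at 35.5C and loaded with Fluo-8 calcium dye for 40 to 90 min at room temperature. After a 10 s baseline, compound was added and calcium influx was read kinetically for 3 min (ex 480/em 520 nm).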
TRPML1 ag – activates the human TRPML1 channel; TRPML1-expressing cells, Ca2+ dye fluorescence, FDSS; activation, % (no concentration beside the values); hit rate 0.12% among 410,000; AID 624414; in the data active = activation above about 50%; inconclusive = mostly about 30% to 49%; also: 0% is about no effect
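Calcium fluorescence on an FDSS kinetic reader gave the read-out. Tet-induced TRPML1-DL cells were plated overnight, dye-loaded (Ca8 with quencher, 45-90 min, room temperature, dark), then read 110 s after compound addition, and again 110 s after 4uM final 54-4 (EC80).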
KCNH2 WT inh – KCNH2 (human, wildtype) channel inhibition | U2OS, BacMam KCNH2, thallium flux FluxOr; hits give low values | activity change, % at 1.84 µM | hit rate 0.37% among 340,000 | Q12809;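 active = maximum activity change below -70%; inconclusive = maximum activity change between -70% and -50%; inactive = maximum activity change above -50%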; also: % is scaled to controls: 0 for no effect and ±100 for the full control effect
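U2OS cells were transduced with wild-type KCNH2 virus (2.03 x 10^8 / mL) for 4 h at room temperature, then cultured overnight at 37 C. Thallium flux was read with FluxOr dye. Rate constants were normalized to DMSO controls.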
KCNH2 3.1 block – inhibitors of human KCNH2 3.1 potassium channel isoform. U2OS KCNH2 3.1, thallium flux FluxOr; hits give low values. activity change, % (tested at about 1.8 µM). hit rate 0.95% among 340,000;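 active = maximum activity change below -70%; inconclusive = maximum activity change from -70% to -50%; inactive = maximum activity change above -50%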;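 also: thallium influx rate constant from kinetic fluorescence after stimulation buffer; % is scaled to controls: 0 for no effect and ±100 for the full control effect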
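Kinetic fluorescence (2 min after stimulation buffer) measures Tl+ influx through KCNH2 3.1 expressed by viral transduction in U2OS cells; the rate constant is normalized against DMSO controls serving as positive and negative references.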
TRPML1 inh – blocks the human TRPML1 channel. Q9GZU1. TRPML1-inducible cells, Ca2+ dye fluorescence, FDSS; hits give low values; inhibition of EC80 agonist-evoked calcium signal. activity change, negative = inhibition, % (no concentration beside the values). hit rate 0.02% among 390,000. AID 624415; in the data active = activity change below about -50%; inconclusive = between about -30% and that limit;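 also: stimulus is agonist 54-4 at its EC80 concentration; % is scaled to controls: 0 for no effect and ±100 for the full control effect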
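Calcium fluorescence in TRPML1-DL cells induced overnight with Tet: a 110 s read after compound pin addition, then a 110 s antagonist read after challenge with 54-4 at 4 uM final (EC80).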
The depositor's hits bear a star; ? = inconclusive; . = no result shown; ! = not active in a repeat. Most compounds without a hit are left out; they make up all but 1.3% or so of the library.

SMILES	TRPV1 PAM	TRPV1 agonist	TRPML1 ag	KCNH2 WT inh	KCNH2 3.1 block	TRPML1 inh
CN(C)c1ccc(/C=C/c2ccc3ccccc3n2)cc1	14.1	25.9	52.3*!	-9.7	-44.2	-11.0
COc1ccc(-c2nc(Cn3c(SCc4ccc(C)cc4)nc4ccncc43)c(C)o2)cc1OC	6.0	0.0	0.6	-46.4	-122.2*	6.6
O=C(NCc1ccccc1Cl)C1CCCN(c2ncnc3c2nc2n3CCCCC2)C1 (configuration not stated)	-9.1	80.7*	1.2	-1.0	10.4	-4.5
CCNC(=S)NCc1ccc(OC)c(OC)c1	-18.1	8.6	-0.4	-3.1	-1.4	-10.0
CC(=O)c1ccc(N2C(=O)N(Cc3cccc(C(F)(F)F)c3)c3ccccc3S2(=O)=O)cc1	.	.	0.3	.	.	31.1
CCCC(C)C(=O)Nc1ccc2c(c1)OCCO2 (configuration not stated)	-0.1	-0.9	1.0	-0.2	4.6	-11.0
Cc1ccccc1NC(=O)c1ccc(-c2ccc(Cl)cc2Cl)o1	3.0	14.9	3.4	1.5	-16.6	-50.6*
C/C=C/C=C\C(=O)Nc1cccc(C2=NOC3(C2)C[C@H](C(N)=O)N(C(=O)/C=C/C)C3)c1 (some centres not stated)	-8.5	3.7	-0.9	-1.8	-176.8*	-0.7
CC(CCc1ccc(O)cc1)NCCC(c1ccccc1)c1ccccc1 (configuration not stated)	-9.0	10.0	3.4	-119.1*	-96.0*	51.5
CCN(CC)c1ccc(/C=N/n2c(-c3ccccc3Br)n[nH]c2=S)cc1	-9.6	14.2	19.0	-7.8	4.2	-6.9
CCCCc1ccc(NC(=O)COC(=O)c2ccccc2OCC(=O)Nc2ccc(Br)cc2)cc1	.	.	-0.5	.	.	.
Cc1cc(NC(=O)CN2CCC(n3nnc4cc(C(F)(F)F)ccc43)CC2)no1	28.8	0.1	-0.4	12.0	-23.7	-6.3
O=C(OCc1ccc([N+](=O)[O-])cc1)c1cc(S(=O)(=O)N2CCCCC2)ccc1N1CCOCC1	-2.5	6.9	0.4	-92.7*	-80.2*	0.0
CC1=C(C(=O)Nc2ccccc2C)C(c2cccs2)n2nc(SCc3ccccc3)nc2N1 (configuration not stated)	.	.	0.0	.	.	-17.4
CCOc1ccccc1C1c2[nH]c3ccccc3c2C[C@H]2C(=O)N(C3CCN(Cc4ccccc4)CC3)CC(=O)N12 (some centres not stated)	3.7	-1.2	0.1	-93.8*	-102.5*	-2.3
CCOC(=O)CNC(=O)C1CCCCC1	.	.	-0.2	.	.	.
CCOC(=O)CN1C(=O)N[C@@H](c2ccccc2)[C@H](C(C)=O)[C@H]1C	.	.	-0.1	-12.0	-82.4*	-10.4
Cc1cc(C)c(S(=O)(=O)Nc2cc(SCC(=O)O)c(O)c3ccccc23)cc1C	9.5	-0.8	3.0	-5.6	-4.7	33.3
Cc1c(CN2CCC(C(=O)Nc3cccc(-c4cccc(Cl)c4)c3)CC2)cnn1C	-3.0	0.9	1.0	-99.9*	-84.7*	1.2
CCOC(=O)[C@H]1[C@H]2COc3ccc(C)cc3[C@@H]2N2C(=O)c3ccc(Cl)cc3NC(=O)[C@@]12C	.	.	0.9	.	.	-4.4
CN1CCN(C(=O)/C(=C/c2ccc(F)cc2)NC(=O)c2ccccc2)CC1	-6.3	1.7	-0.5	-22.5	-90.8*	-7.4
CC(C)(C)c1ccc(/C=N/OCC(=O)NCc2ccc(F)cc2)cc1	1.4	91.6*	3.3	-6.4	?	-3.5
O=C(Oc1ccc(OC(=O)N2CCOCC2)cc1)c1ccccc1	-5.3	17.1	-0.3	-152.3*	-20.1	-20.4
CN(Cc1ccccc1)c1ccc2cc(S(=O)(=O)N3CCCCC3)ccc2n1	.	.	1.9	.	.	-13.5
CCn1c(-c2cc(-c3cccc(OC)c3)nc3ccccc23)n[nH]c1=S	-28.3	?	1.5	2.0	-78.3*	-4.6
CCC(C)(C)NC(=O)Cn1c(=O)oc2cc(S(=O)(=O)N3CC(C)CC(C)C3)ccc21 (configuration not stated)	-8.5	?	-0.6	3.1	-30.9	?
CCOP(=O)(OCC)C(NC(=O)c1ccc(OC)cc1)c1ccccc1 (configuration not stated)	-4.8	2.6	-0.9	2.2	-95.8*	14.2
O=C(NNS(=O)(=O)c1ccc([N+](=O)[O-])cc1)C(=O)Nc1cccc(C(=O)O)c1	15.6	-0.3	-0.1	-111.9*	14.5	-6.2
COc1ccc(OC)c(S(=O)(=O)N2CCC(c3ccncc3)CC2)c1	.	.	-0.1	.	.	-11.6
